According to PubChem BioAssay AID2590 (National Center for Advancing Translational Sciences (NCATS), 2010):
Values joined by “and” are separate entries in the source; they are usually repeats but may differ in a detail not shown here. Equal entries are not always repeated. Inconclusive results are not listed. Active and inactive are the calls of the source. Calls come from the whole dose curve; as a rule, active = well fitted curve in the direction sought with a large enough effect; inconclusive = small, poorly fitted or top-dose-only effect, or another doubt; inactive = no such curve, though single readings can be large or run the other way.
Potency is the fitted concentration of half-maximal effect.
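Throughout, for Potency: enzyme source is Gaucher patient spleen homogenate not purified recombinant protein.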

The compounds below were run against Lysosomal acid glucosylceramidase (Homo sapiens) (UniProt P04062) (assay: qHTS Assay for Inhibitors and Activators of N370S glucocerebrosidase as a Potential Chaperone Treatment of Gaucher Disease: Primary Screen Confirmation). Conditions: N370S glucocerebrosidase enzyme activity, fluorogenic substrate; series mostly up to 54 µM.
Sequence of Lysosomal acid glucosylceramidase (Homo sapiens) (P04062 whole entry N409S): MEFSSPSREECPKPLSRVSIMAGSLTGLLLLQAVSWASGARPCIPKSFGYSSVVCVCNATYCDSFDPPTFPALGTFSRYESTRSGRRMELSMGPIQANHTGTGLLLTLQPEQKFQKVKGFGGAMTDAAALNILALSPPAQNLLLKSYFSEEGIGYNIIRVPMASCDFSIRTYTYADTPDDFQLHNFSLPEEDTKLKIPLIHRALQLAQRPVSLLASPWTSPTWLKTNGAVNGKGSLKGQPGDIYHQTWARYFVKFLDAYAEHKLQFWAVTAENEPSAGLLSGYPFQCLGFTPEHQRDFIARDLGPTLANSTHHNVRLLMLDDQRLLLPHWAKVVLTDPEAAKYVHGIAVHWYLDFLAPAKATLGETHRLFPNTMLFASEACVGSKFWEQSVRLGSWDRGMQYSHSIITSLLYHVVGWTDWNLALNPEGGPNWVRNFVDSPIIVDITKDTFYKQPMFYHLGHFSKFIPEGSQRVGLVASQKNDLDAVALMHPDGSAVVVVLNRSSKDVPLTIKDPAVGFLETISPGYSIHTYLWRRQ
Summary of the method: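 Patient-spleen homogenate carrying N370S GC (27 ug) in pH 5.0 citrate buffer with 0.01% Tween-20, 1 mM 4-methylumbelliferyl-beta-glucoside, 40 min at 37C; fluorescence 365/440 nm after NaOH/glycine stop; AC50 from Hill fits.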
In the case of `Cc1ccc(S(=O)(=O)N2CCN(c3nc(-n4cnc5ccccc54)nc4ccccc34)CC2)cc1`, the Potency is reported as “inactive”. In the case of `N#Cc1ccc(S(=O)(=O)N2CCN(c3nc(-c4cccs4)nc4ccccc34)CC2)cc1`, the Potency is reported as 2.01 µM (active). For `O=C(NCCCc1cnc[nH]1)NCCCN(Cc1ccc(Cl)c(Cl)c1)c1ccc(Br)cn1`, the Potency was 1.03 µM (active). In the case of `C#CCOCCOCCOCCNc1nc(N2CCN(C(=O)CCCCCCCCCCNC(=O)[C@H](CCCCN)n3cc(C)nn3)CC2)nc(N2CCN(C(=O)CCCCCCCCCCNC(=O)[C@H](CCCN=C(N)N)n3cc(C[C@@H](C)CC)nn3)CC2)n1`, the Potency is reported as 7.3 µM (active). With `O=S(=O)(c1cccs1)N1CCN(c2nc(-c3cccs3)nc3ccccc23)CC1` the Potency was 0.819 µM (active). `Oc1ccccc1Nc1nc(NCC2CCCO2)c2ccccc2n1` (stereo unspecified) was tested, and the Potency was “inactive”. `C#CCOCCOCCOCCNc1nc(N2CCN(C(=O)CCCCCCCCCCNC(=O)[C@H](CCCCN)n3cc(CCCC(=O)O)nn3)CC2)nc(N2CCN(C(=O)CCCCCCCCCCNC(=O)[C@H](CCCN=C(N)N)n3cc(C[C@@H](C)CC)nn3)CC2)n1` was tested, and the Potency was 8.19 µM (active). For `O=S(=O)(c1cc(Cl)cc(Cl)c1)N1CCN(c2nc(-c3cccs3)nc3ccccc23)CC1`, the Potency was 2.53 µM (active). `COc1ccccc1S(=O)(=O)N1CCN(c2nc(-c3cccs3)nc3ccccc23)CC1` was tested, and the Potency was 0.73 µM (active). `Cc1ccc(-c2nc(N3CCN(S(=O)(=O)c4ccc(F)cc4)CC3)c3ccc(Cl)cc3n2)cc1` was tested, and the Potency was “inactive”. In the case of `O=S(=O)(c1ccc2c(c1)OCCO2)N1CCN(c2nc(-c3cccs3)nc3ccccc23)CC1`, the Potency is reported as 410 nM (active) and 450 nM (active).
